# Activity calls are given as the source filed them.
# What was measured:
# [1] = small molecules captured by biotinylated probe aFSTL3 – biochemical, small-molecule microarray, fluorescence 635/667, stem cell growth factor project, primary screen (AID 1064); details: higher = more signal;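 also: measures binding of the biotinylated anti-FSTL3 antibody to printed compounds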
# [2] = binders from COS7 lysate, DM2A8 probe, primary screen, torsin A project, cell lysate, small-molecule microarray, fluorescence 635/667 (AID 1065); details: higher = more signal, COS7 lysate expressing mutant human TOR1A
# [3] = small molecules captured by biotinylated probe aFGF2 – biochemical, small-molecule microarray, fluorescence 635/667, stem cell growth factor project, primary screen (AID 1067); details: higher = more signal;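 also: measures binding of biotinylated aFGF2 protein to printed compounds on slides; z-score merges feature fluorescence and signal-to-noise across triplicate slides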
# [4] = small molecules captured by biotinylated probe aFGF10 – biochemical, small-molecule microarray, fluorescence 635/667, stem cell growth factor project, primary screen (AID 1071); details: higher = more signal;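 also: score merges 667 nm spot intensity and signal to noise from triplicate slides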
# [5] = target: Neurogenic locus notch homolog protein 2 (Homo sapiens) (UniProt Q04721); assay: small molecules binding Notch2 protein – biochemical, small-molecule microarray, 635 nm fluorescence, stem cell growth factors, primary screen (AID 1073); details: higher = more signal
# [6] = target: Pro-neuregulin-1, membrane-bound isoform (Homo sapiens) (UniProt Q02297); assay: small molecules binding neuregulin-1 protein – biochemical, small-molecule microarray, fluorescence 635/667, psychiatric disease protein project, primary screen (AID 1075); details: NRG1 binding, 635 nm fluorescence, higher = more signal;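 also: score combines 667 nm spot fluorescence with signal to noise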
# [7] = tested on: Neuregulin-1 EGF-like domain; assay: small molecules binding NRG1 EGF domain – biochemical, small-molecule microarray, 635 nm fluorescence, primary screen (AID 1081); details: higher = more signal;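 also: binding of the protein to compounds printed on small-molecule microarray slides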
# [8] = FRG1 expression reporter modulators in myotubes – cell-based, C2C12 myotubes, firefly/Renilla luciferase, luminescence, FRG1 inhibition for FSHD, primary screen (AID 1084); details: FRG1 promoter luciferase, higher = more signal, called active from +8 up or from −8 down
# [9] = small molecules captured by biotinylated probe aFST – biochemical, small-molecule microarray, fluorescence 635/667, stem cell growth factor project, primary screen (AID 1086); details: higher = more signal;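 also: score merges 667 nm fluorescence with signal-to-noise of each printed compound spot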
# [10] = binders of probe aHhip on microarray, primary screen, stem cell growth factor project, biochemical, small-molecule microarray, fluorescence 635/667 (AID 1087); details: higher = more signal;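 also: score merges spot fluorescence at 667nm with spot signal to noise ratio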
# [11] = tested on: PRMT1 (protein arginine N-methyltransferase 1); assay: small molecules binding arginine methyltransferase PRMT1 – biochemical, small-molecule microarray, 635 nm fluorescence, primary screen (AID 1088); details: higher = more signal;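 also: binding of Prmt1 protein to compounds spotted on small-molecule microarray slides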
# [12] = growth effects on S. cerevisiae YJM789 – YJM789 clinical isolate, OD600, 24 h, basal, primary screen (AID 1089); details: higher = more signal, called active from +8 up or from −8 down;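 also: growth of clinical yeast isolate S. cerevisiae YJM 789 seeded 1000 cells per well; test concentration not given here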
# [13] = S. pombe growth modifiers, basal conditions – strain 972, OD600, 24 h, no modulator, primary screen (AID 1090);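 also: basal condition with compound alone and no growth modifier present; test concentration not given here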; details: S. pombe 972 growth, higher = more signal, called active from +8 up or from −8 down
# [14] = budding yeast growth modifiers under rapamycin – strain BY4716, OD600, 96 h, primary screen (AID 1091); also: test concentration not given here; details: S. cerevisiae BY4716 + rapamycin, higher = more signal, called active from +8 up or from −8 down
# [15] = target: Torsin-1A-interacting protein 2 (Homo sapiens) (UniProt Q8NFQ8); assay: small molecules binding lysate-expressed LULL1 – cell lysate, human LULL1 lysate, 635/667 nm fluorescence, primary screen (AID 1092); details: small-molecule microarray, hLULL1 lysate binding, 635 nm fluorescence; higher = more signal;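 also: probe is lysate of COS7 cells overexpressing human LULL1; score merges per-feature 667 nm fluorescence with signal-to-noise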
# [16] = optical density change of DRC41 E. coli – strain DRC41, OD650, 24 h, E. coli filamentation project, primary screen (AID 1093);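 also: MC1000 strain lacking acrAB efflux and sulA so SOS filamentation is blocked; test concentration not given here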; details: E. coli DRC41 growth, higher = more signal, called active from +8 up or from −8 down
# [17] = probe aLefty2 binding to arrayed compounds – biochemical, biotinylated probe, 635/667 nm fluorescence, primary screen (AID 1094); details: small-molecule microarray, higher = more signal;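 also: score merges spot fluorescence near 667 nm with spot signal-to-noise ratio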
# [18] = tested on: Noggin (protein binding on small-molecule microarray); assay: small molecules binding Noggin protein – biochemical, 635/667 nm fluorescence, primary screen (AID 1095); details: 635 nm fluorescence, higher = more signal;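 also: score merges 667 nm feature fluorescence with signal to noise over triplicate slides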
# [19] = target: Neurogenic locus notch homolog protein 3 (Homo sapiens) (UniProt Q9UM47); assay: small molecules binding NOTCH3 protein – biochemical, 635/667 nm fluorescence, primary screen (AID 1096); details: small-molecule microarray, 635 nm fluorescence, higher = more signal
# [20] = probe aEGFR binding to arrayed compounds – biochemical, biotinylated probe, 635/667 nm fluorescence, primary screen (AID 1097); details: small-molecule microarray, higher = more signal;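 also: probe is a biotinylated anti-EGFR antibody binding compounds printed on slides; score combines fluorescence near 667 nm and signal to noise of each spot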
# Chain of Torsin-1A-interacting protein 2 (Homo sapiens) (Q8NFQ8 whole entry, looked up): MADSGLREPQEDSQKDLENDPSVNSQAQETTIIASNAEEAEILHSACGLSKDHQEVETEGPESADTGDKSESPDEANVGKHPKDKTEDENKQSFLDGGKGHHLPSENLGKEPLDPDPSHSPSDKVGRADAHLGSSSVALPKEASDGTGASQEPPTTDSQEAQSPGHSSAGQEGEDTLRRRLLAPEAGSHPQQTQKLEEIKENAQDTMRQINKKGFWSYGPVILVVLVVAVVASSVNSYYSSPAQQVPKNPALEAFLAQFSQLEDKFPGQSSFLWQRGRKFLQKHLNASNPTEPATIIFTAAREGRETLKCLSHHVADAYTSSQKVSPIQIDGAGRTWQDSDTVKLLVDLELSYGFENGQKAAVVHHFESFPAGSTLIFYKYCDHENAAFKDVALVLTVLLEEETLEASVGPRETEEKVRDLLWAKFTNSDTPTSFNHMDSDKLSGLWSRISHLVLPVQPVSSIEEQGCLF
# Chain of Neurogenic locus notch homolog protein 2 (Homo sapiens) (Q04721 whole entry, looked up, canonical isoform): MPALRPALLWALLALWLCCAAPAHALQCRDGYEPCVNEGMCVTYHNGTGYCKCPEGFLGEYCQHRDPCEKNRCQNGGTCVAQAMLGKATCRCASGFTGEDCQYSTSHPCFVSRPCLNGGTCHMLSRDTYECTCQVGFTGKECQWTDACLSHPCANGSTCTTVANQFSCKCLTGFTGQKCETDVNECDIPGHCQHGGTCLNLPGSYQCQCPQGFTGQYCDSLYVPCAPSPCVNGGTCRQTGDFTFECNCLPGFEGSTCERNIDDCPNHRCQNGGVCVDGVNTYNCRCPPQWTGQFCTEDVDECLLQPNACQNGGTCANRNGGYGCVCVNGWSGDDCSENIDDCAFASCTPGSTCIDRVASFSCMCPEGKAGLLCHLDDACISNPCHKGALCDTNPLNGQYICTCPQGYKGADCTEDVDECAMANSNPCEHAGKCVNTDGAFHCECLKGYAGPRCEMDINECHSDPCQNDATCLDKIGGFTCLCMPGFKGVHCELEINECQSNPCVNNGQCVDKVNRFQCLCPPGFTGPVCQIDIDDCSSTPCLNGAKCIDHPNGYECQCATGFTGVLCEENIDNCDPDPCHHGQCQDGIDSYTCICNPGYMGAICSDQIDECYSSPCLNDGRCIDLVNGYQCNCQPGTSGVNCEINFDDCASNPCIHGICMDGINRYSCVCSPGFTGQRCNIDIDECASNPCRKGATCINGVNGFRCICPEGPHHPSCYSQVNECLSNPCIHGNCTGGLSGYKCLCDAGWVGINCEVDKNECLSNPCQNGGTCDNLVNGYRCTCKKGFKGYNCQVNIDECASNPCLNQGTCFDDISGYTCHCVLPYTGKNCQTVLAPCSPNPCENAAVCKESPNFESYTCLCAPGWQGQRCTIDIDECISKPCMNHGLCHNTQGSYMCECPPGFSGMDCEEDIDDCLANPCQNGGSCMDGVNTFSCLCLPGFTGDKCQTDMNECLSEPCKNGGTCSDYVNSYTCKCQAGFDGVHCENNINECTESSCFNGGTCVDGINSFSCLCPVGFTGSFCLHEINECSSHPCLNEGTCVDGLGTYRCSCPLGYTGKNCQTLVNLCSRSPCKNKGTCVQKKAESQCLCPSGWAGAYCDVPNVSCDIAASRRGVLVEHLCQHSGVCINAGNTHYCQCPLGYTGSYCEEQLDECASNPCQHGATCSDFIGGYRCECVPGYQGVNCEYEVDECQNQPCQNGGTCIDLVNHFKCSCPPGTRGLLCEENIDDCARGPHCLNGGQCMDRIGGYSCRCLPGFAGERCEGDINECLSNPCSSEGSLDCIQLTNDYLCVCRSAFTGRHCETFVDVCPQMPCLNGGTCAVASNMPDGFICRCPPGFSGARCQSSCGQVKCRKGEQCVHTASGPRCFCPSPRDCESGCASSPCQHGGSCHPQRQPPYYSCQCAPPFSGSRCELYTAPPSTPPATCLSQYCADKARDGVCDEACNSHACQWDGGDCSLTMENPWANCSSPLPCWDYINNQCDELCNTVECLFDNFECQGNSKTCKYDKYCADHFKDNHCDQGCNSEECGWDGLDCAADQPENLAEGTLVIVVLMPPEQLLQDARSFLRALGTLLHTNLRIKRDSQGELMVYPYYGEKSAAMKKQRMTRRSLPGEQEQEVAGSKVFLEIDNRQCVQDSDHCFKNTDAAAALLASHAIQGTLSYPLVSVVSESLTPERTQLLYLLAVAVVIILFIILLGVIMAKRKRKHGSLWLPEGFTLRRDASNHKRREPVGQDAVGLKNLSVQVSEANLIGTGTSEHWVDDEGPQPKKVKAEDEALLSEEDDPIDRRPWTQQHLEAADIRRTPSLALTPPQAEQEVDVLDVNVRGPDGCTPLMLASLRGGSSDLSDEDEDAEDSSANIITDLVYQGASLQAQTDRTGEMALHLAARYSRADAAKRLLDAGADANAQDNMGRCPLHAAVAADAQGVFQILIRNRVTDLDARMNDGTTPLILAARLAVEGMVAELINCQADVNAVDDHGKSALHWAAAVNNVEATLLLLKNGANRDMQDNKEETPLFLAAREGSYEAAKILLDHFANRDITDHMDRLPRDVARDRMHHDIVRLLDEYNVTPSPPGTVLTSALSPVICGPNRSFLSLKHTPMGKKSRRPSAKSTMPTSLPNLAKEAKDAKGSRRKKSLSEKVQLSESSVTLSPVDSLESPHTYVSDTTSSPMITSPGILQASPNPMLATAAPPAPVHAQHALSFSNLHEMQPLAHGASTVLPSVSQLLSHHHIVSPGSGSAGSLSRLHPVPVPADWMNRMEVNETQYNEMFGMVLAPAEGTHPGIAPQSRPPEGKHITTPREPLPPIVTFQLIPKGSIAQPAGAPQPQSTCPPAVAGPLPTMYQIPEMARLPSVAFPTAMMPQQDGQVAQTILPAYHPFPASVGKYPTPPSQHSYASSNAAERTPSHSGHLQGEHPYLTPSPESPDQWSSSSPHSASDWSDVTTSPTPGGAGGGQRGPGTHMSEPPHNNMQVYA
# Chain of Pro-neuregulin-1, membrane-bound isoform (Homo sapiens) (Q02297 whole entry, looked up, the tested form may be a part, canonical isoform): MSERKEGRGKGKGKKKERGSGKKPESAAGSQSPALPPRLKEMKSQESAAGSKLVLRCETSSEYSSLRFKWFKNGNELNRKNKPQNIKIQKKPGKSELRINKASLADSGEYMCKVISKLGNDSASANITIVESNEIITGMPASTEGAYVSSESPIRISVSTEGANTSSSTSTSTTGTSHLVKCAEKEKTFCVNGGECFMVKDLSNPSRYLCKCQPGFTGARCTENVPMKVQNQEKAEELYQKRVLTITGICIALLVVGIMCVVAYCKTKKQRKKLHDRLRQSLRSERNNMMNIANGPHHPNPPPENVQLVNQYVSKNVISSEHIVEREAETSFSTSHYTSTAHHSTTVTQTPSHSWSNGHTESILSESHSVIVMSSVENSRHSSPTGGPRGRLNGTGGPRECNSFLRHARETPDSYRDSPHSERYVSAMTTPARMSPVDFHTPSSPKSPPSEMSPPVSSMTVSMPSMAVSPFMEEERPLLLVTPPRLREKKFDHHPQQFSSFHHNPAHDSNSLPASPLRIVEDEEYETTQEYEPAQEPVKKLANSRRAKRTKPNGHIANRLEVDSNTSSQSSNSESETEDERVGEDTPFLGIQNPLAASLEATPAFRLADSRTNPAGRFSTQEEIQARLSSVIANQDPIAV
SMILES,composite z-score [1],composite z-score [2],composite z-score [3],composite z-score [4],composite z-score [5],composite z-score [6],composite z-score [7],z-score [8],composite z-score [9],composite z-score [10],composite z-score [11],z-score [12],z-score [13],z-score [14],composite z-score [15],z-score [16],composite z-score [17],composite z-score [18],composite z-score [19],composite z-score [20]
C[C@]1(C(=O)NCc2ccccc2)c2ccccc2C(=O)N(Cc2ccc(OC(F)(F)F)cc2)[C@H]1c1ccc(CO)cc1,0.161,1.14,-0.0507,-0.0562,-0.323,0.349,0.711,-4.27 (inactive),-0.409,-0.431,-0.0073,-0.913 (inactive),-0.935 (inactive),-0.67 (inactive),2.06,1.36 (inactive),-0.0719,0.0824,-0.184,-0.0689
O=C(CCN1CCOCC1)c1cccc(O)c1,-0.302,1.79,-0.0521,0.628,1.31,1.23,1.17,-1.28 (inactive),0.852,-0.0953,1.3,-1.35 (inactive),-5.52 (inactive),-1.01 (inactive),0.571,-2.03 (inactive),0.197,0.645,1.07,0.234
C=CCNC(=O)[C@@H]1[C@H]2C(=O)O[C@H](c3ccccc3)[C@H](c3ccccc3)N2[C@H](c2ccc(O)cc2)[C@@]12C(=O)N(C(=O)OCCOC)c1ccccc12,-0.0042,1.11,-0.0434,0.558,0.369,1.51,1.23,0.993 (inactive),0.376,-0.0994,1.53,0.655 (inactive),0.625 (inactive),2.8 (inactive),3.25,1.11 (inactive),-0.0458,0.559,0.509,-0.14
CCCN1C(=O)[C@]2(COC(c3ccc(OCCCO)cc3)=N2)Cc2ccccc21,0.955,0.325,0.0092,0.251,0.419,1.41,1.18,-0.0593 (inactive),0.486,0.0044,1.18,-0.102 (inactive),-2.37 (inactive),-1.35 (inactive),2.88,0.525 (inactive),0.303,0.134,0.112,-0.0774
Cc1ccccc1C(O)C1C=CC2C(=O)N(C)C(=O)C2N1N1CCCCC1 (stereo not given),0.363,0.831,0.108,1.13,1.54,1.42,1.38,0.703 (inactive),0.927,-0.0296,1.11,0.299 (inactive),0.619 (inactive),-0.417 (inactive),3.18,-1.24 (inactive),0.331,0.21,1.13,-0.0044
C=CC[C@@]1(C(=O)O)N=C(c2ccc(OCCCO)cc2)O[C@@H]1c1ccccc1N=[N+]=[N-],1.44,-0.0147,-0.0112,0.484,0.0707,0.915,1.07,4.25 (inactive),0.965,0.421,1.23,0.0908 (inactive),-0.594 (inactive),-1.46 (inactive),3.24,0.0672 (inactive),0.23,-0.203,-0.231,-0.0225
CCOC(=O)C[C@H]1[C@H](OC(=O)c2ccc(C(=O)c3ccccc3)cc2)[C@@H](NC(=O)C2CCCCC2)c2cc(OCCCO)ccc2N1C(=O)c1ccccc1,-0.379,-0.248,-0.0478,0.494,1.02,0.857,0.95,-0.541 (inactive),0.253,0.682,1.55,-0.326 (inactive),0.358 (inactive),-0.155 (inactive),2.04,-1.15 (inactive),-0.02,0.45,-0.215,0.0546
[N-]=[N+]=NCc1ccccc1C[C@]1(C(=O)O)N=C(c2ccc(OCCCO)cc2)O[C@H]1c1ccccc1CN=[N+]=[N-],-0.0279,0.169,-0.0474,0.396,0.591,1.53,1.16,-1.66 (inactive),0.467,-0.239,0.893,-1.17 (inactive),-3.09 (inactive),-1.92 (inactive),3.25,-0.292 (inactive),0.0987,-0.118,0.759,0.0617
C[C@H]1NC(=O)[C@H](Cc2ccccc2)NC(=O)[C@@]23C(=O)N[C@@H](Cc4ccccc4)C2[C@H](C)[C@@]2(C)O[C@H]2C3/C=C/C/C=C\CNC1=O (stereo not given in full),-0.231,0.32,-0.0878,-0.32,-0.221,-0.547,-0.867,0.049 (inactive),-0.146,0.238,-0.839,0.967 (inactive),0.266 (inactive),0.865 (inactive),-1.32,1 (inactive),-0.0724,-0.389,-0.795,-0.183
CC(C)c1ccc(NN2C(C(O)c3cccc(O)c3)C=CC3C(=O)N(c4ccccc4)C(=O)C32)cc1 (stereo not given),0.0067,0.422,0.0864,0.618,1.57,1.97,1.3,-1.04 (inactive),1.33,0.122,1.46,1.18 (inactive),-0.653 (inactive),0.697 (inactive),3.62,-0.416 (inactive),0.234,0.527,1.06,-0.0053

# From PubChem BioAssay
